# Measured values from the supplement of paper PMC10646978.
# ± gives the standard deviation.
# Tests used:
# Settings in all cases: modulator concentration 10 µM
# [1] = test system: RAW-Dual (murine macrophage reporter line); assay: NF-kB reporter (SEAP) activity fold change vs agonist alone; higher = enhanced NF-kB activity
# Method in brief: (§1)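 In 384-well plates holding 50 000 RAW-Dual murine macrophage reporter cells per well, compound at 10 μM final was pre-incubated for 1 hour at 37 °C, after which a PRR agonist was added overnight. Supernatant SEAP read with QUANTI-Blue at 620 nm absorbance reported NF-κB, and Lucia luciferase read with QUANTI-Luc luminescence reported IRF. Fold change values come from dividing each reporter signal by the mean of agonist-only control wells on the same plate, averaged over replicate plates with propagated errors.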
# [2] = test system: RAW-Dual (murine macrophage reporter line); assay: IRF reporter (Lucia luciferase) activity fold change vs agonist alone; higher = enhanced IRF activity
# Method in brief: as §1
# [3] = test system: RAW-Dual (murine macrophage reporter line); assay: viability score (confluency relative to resting cells, overnight) (fraction); higher = more viable, active = viable (0.7 or more)
# Method in brief: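 In 384-well plates, RAW-Dual macrophages received compound at a final 10 μM overnight. Two confluency masks were then made with IncuCyte software from IncuCyte images of all imaged wells. The viability score is defined as confluency relative to resting cells. Passing the cutoff required both masks to lie above 70% of resting cells.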
# [4] = agonist: CpG ODN 1826 0.5 ug/mL
SMILES,"NF-kB reporter [1, 4]",NF-kB reporter ([1]; agonist: LPS 0.1 ug/mL),NF-kB reporter ([1]; agonist: MPLA […]),IRF reporter ([2]; agonist: 3'3'-cGAMP 10 ug/mL),IRF reporter ([2]; agonist: LPS 0.1 ug/mL),IRF reporter ([2]; agonist: MPLA […]),viability score [3]
O=S1(=O)N=C(NN=Cc2ccccc2O)c2ccccc21,1 ± 0.081,0.95 ± 0.14,1.1 ± 0.12,1 ± 0.049,1.25 ± 0.16,1.46 ± 0.25,1.03 (active)
c1ccc(CC(=NNc2ccccc2)c2ccc(-c3ccccc3)cc2)cc1,0.855 ± 0.091,0.879 ± 0.069,1.07 ± 0.11,0.657 ± 0.028,1.3 ± 0.2,1.35 ± 0.28,1.03 (active)
Cc1nonc1OC(C)CNc1ccc([N+](=O)[O-])cc1 (configuration not stated),0.989 ± 0.078,1.01 ± 0.083,1.14 ± 0.089,0.84 ± 0.11,0.995 ± 0.1,0.843 ± 0.15,0.998 (active)
CN1CCN(C2=C(Cl)C(=O)N(c3ccc(Cl)c(Cl)c3)C2=O)CC1,0.902 ± 0.11,1.01 ± 0.091,0.759 ± 0.045,0.524 ± 0.016,1.54 ± 0.28,1.24 ± 0.21,1.01 (active)
CCOC(=O)C1C(=O)C=C(C)C(C(=O)OCC)C1c1ccc(Br)cc1 (configuration not stated),1.05 ± 0.083,1.01 ± 0.093,1.06 ± 0.07,1.17 ± 0.047,1.3 ± 0.17,1.25 ± 0.19,1 (active)
Cl.Cl.NC1=NN(c2ccc(N)cc2)CC1,0.251 ± 0.043,1 ± 0.084,0.991 ± 0.13,0.763 ± 0.035,1.34 ± 0.28,1.22 ± 0.15,1 (active)
COC(=O)C1=C(C)NC(=O)CC1c1ccc(Cl)c(Cl)c1 (configuration not stated),0.982 ± 0.075,0.801 ± 0.065,0.957 ± 0.094,1.06 ± 0.036,1.16 ± 0.15,1.23 ± 0.19,1.01 (active)
CC1(C)Cc2c(sc3nc(SCC(N)=O)n(CCc4ccccc4)c(=O)c23)CO1,0.815 ± 0.07,0.814 ± 0.054,0.927 ± 0.1,1.02 ± 0.054,1.24 ± 0.084,1.3 ± 0.11,1.01 (active)
COc1c2c(nc3ccccc13)OC(C(C)(O)COC(C)=O)C2 (configuration not stated),0.944 ± 0.071,1.02 ± 0.11,0.953 ± 0.11,1.04 ± 0.045,1.42 ± 0.15,1.3 ± 0.22,1 (active)
CCCS(=O)c1ccc2nc(NC(=O)OC)[nH]c2c1 (configuration not stated),1.04 ± 0.15,0.998 ± 0.1,1.05 ± 0.037,0.971 ± 0.058,0.927 ± 0.037,0.917 ± 0.11,0.998 (active)
Cc1ccc(OCCCOc2cccc3cccnc23)c(Cl)c1,0.808 ± 0.076,1.02 ± 0.056,0.877 ± 0.057,0.947 ± 0.077,1.32 ± 0.14,1.05 ± 0.076,1.01 (active)
c1ccc(CSc2nnc(-c3ccncc3)[nH]2)cc1,1.08 ± 0.085,0.945 ± 0.097,1.04 ± 0.028,0.582 ± 0.033,0.888 ± 0.043,0.872 ± 0.09,0.996 (active)
O=c1oc2ccccc2c(O)c1Cc1c(O)c2ccccc2oc1=O,1.06 ± 0.089,0.972 ± 0.061,1.03 ± 0.051,1.06 ± 0.12,0.916 ± 0.048,0.844 ± 0.07,0.997 (active)
C[C@H](Cc1cc2c(c(C(N)=O)c1)N(CCCO)CC2)NCCOc1ccccc1OCC(F)(F)F,1.2 ± 0.2,1.09 ± 0.29,1.03 ± 0.057,0.732 ± 0.058,1.05 ± 0.26,0.893 ± 0.2,0.998 (active)
COc1cc(/C=C/C(=O)/C=C(O)/C=C/c2ccc(O)c(OC)c2)ccc1O,0.662 ± 0.16,1.14 ± 0.32,2.02 ± 0.15,0.0871 ± 0.0028,0.279 ± 0.091,0.517 ± 0.041,0.272 (inactive)
N[C@@H](Cc1cc(I)c(Oc2cc(I)c(O)c(I)c2)c(I)c1)C(=O)O,0.496 ± 0.045,0.804 ± 0.069,0.908 ± 0.19,0.572 ± 0.044,1.15 ± 0.2,1.23 ± 0.31,1.03 (active)
OCCN1CCN(CCCN2c3ccccc3Sc3ccc(Cl)cc32)CC1,1.21 ± 0.051,0.614 ± 0.069,0.894 ± 0.077,3.18 ± 0.17,1.32 ± 0.18,1.49 ± 0.42,0.907 (active)
O=C(NN=Cc1c(O)ccc2ccccc12)c1ccccc1,1.48 ± 0.12,1.19 ± 0.08,1.12 ± 0.054,0.752 ± 0.11,1.23 ± 0.077,1.14 ± 0.12,0.979 (active)

SMILES,"NF-kB reporter [1, 4]",NF-kB reporter ([1]; agonist: LPS 0.1 ug/mL),NF-kB reporter ([1]; agonist: MPLA […]),IRF reporter ([2]; agonist: 3'3'-cGAMP 10 ug/mL),IRF reporter ([2]; agonist: LPS 0.1 ug/mL),IRF reporter ([2]; agonist: MPLA […]),viability score [3]
CCOC(=O)C1=C(COCCN)NC(C)=C(C(=O)OC)C1c1ccccc1Cl (configuration not stated),0.533 ± 0.055,0.899 ± 0.052,1.55 ± 0.14,1.58 ± 0.1,1.34 ± 0.12,1.13 ± 0.095,0.589 (inactive)
CCCNS(=O)(=O)Nc1ncnc(OCCOc2ncc(Br)cn2)c1-c1ccc(Br)cc1,0.775 ± 0.21,0.995 ± 0.074,1.16 ± 0.1,0.417 ± 0.047,0.383 ± 0.083,0.465 ± 0.062,0.953 (active)
CC(C)(C)c1cc(NCc2ccccn2)n2ncc(-c3ccc(Cl)cc3)c2n1,0.256 ± 0.019,0.477 ± 0.032,0.79 ± 0.025,0.296 ± 0.028,0.962 ± 0.12,3.1 ± 0.86,0.978 (active)
C[C@@H](O)[C@H]1C(=O)N2C(C(=O)O)=C(SCCNC=N)C[C@H]12.O,0.988 ± 0.074,1.01 ± 0.049,0.981 ± 0.034,0.897 ± 0.086,1.04 ± 0.089,1.25 ± 0.14,0.999 (active)
O=C1CN(/N=C/c2ccc([N+](=O)[O-])o2)C(=O)N1,1.13 ± 0.27,1.14 ± 0.087,0.87 ± 0.068,0.821 ± 0.029,1.21 ± 0.16,1.14 ± 0.17,0.994 (active)
O=C1c2ccccc2C(=O)C1c1ccccn1,0.912 ± 0.069,1.08 ± 0.087,0.993 ± 0.021,0.897 ± 0.055,0.976 ± 0.075,0.95 ± 0.091,0.987 (active)
CN(C)CCN(Cc1ccccc1)Cc1cccc(Cl)c1,0.976 ± 0.057,0.928 ± 0.16,1.05 ± 0.044,0.838 ± 0.04,1.02 ± 0.048,0.87 ± 0.1,0.999 (active)
CCN(CC)c1ccc(C=NNC(=O)c2ccccc2I)c(O)c1,1.35 ± 0.13,0.997 ± 0.069,1.26 ± 0.076,0.436 ± 0.036,1.08 ± 0.11,1.09 ± 0.13,0.926 (active)
CCCCCCC=CCCCCCCCc1cccc(O)c1C(=O)O,0.897 ± 0.067,0.987 ± 0.069,0.96 ± 0.029,0.774 ± 0.043,0.991 ± 0.12,1.06 ± 0.14,1 (active)
COc1ccc(C=NNC(=O)CSc2nnc(-c3ccncc3)n2-c2ccccc2)cc1OC,1.05 ± 0.12,1 ± 0.1,0.962 ± 0.034,0.954 ± 0.05,1.04 ± 0.07,1.01 ± 0.12,0.998 (active)
NC(CO)(CO)CO,1.16 ± 0.24,1.1 ± 0.22,1.01 ± 0.11,0.964 ± 0.11,1.19 ± 0.12,0.966 ± 0.15,1 (active)
O=C(CCc1ccc(F)c(Cl)c1)NCCn1nccn1,1.06 ± 0.052,1.06 ± 0.11,0.972 ± 0.056,1 ± 0.068,1.21 ± 0.076,1.06 ± 0.087,0.992 (active)
Cn1nccc1C(=O)N1CCC(O)(C(F)(F)F)CC1,1.22 ± 0.29,0.996 ± 0.082,1.01 ± 0.078,0.92 ± 0.033,1.14 ± 0.13,1.3 ± 0.19,0.997 (active)
CS(=O)(=O)O.O=C(NC1CCN(CCCCC2(C(=O)NCC(F)(F)F)c3ccccc3-c3ccccc32)CC1)c1ccccc1-c1ccc(C(F)(F)F)cc1,0.0785 ± 0.0033,0.0479 ± 0.004,0.118 ± 0.0076,0.0799 ± 0.0056,0.0322 ± 0.0052,0.0401 ± 0.0064,0.258 (inactive)
COc1c(C)cnc(Cn2cccc(-c3nc(C)no3)c2=O)c1C,0.826 ± 0.2,0.937 ± 0.092,0.967 ± 0.061,0.95 ± 0.033,0.995 ± 0.18,1.1 ± 0.22,0.997 (active)
O=C(CCCCCl)NN1c2ccccc2CCc2ccccc21,1.18 ± 0.19,0.984 ± 0.11,1.09 ± 0.084,0.835 ± 0.022,1.18 ± 0.14,1.25 ± 0.29,1.01 (active)
COc1ccc(C(C)=NNC(=O)Nc2ccccc2)c(OC)c1,0.92 ± 0.083,0.865 ± 0.092,0.932 ± 0.088,1.02 ± 0.063,1.26 ± 0.2,1.4 ± 0.27,1.01 (active)
O=C(Cn1ccnc1[N+](=O)[O-])NCCO [Prestw-649],1.09 ± 0.081,1.01 ± 0.12,1.05 ± 0.03,1.09 ± 0.16,0.982 ± 0.11,0.994 ± 0.15,1 (active)
